In PubChem BioAssay (NCATS):
Values joined by “and” are separate entries in the source; they are usually repeats but may differ in a detail not shown here. Equal entries are not always repeated. Unmarked numbers belong to inactive results. Results filed as inconclusive are left out. Active and inactive are the calls of the source. Unless noted, calls follow the shape of the dose curve; as a rule, active = well fitted inhibition curve with a large enough effect; inconclusive = small, poorly fitted or top-dose-only effect; inactive = flat fitted curve, though single readings scatter. Where a SMILES comes first, the peptide text is derived from it. Bridges are numbered along the chain shown (N, C = ends).

Columns and labels:
[1] = Drug repurposing screens with cells derived from glioblastoma tumor samples (AID 1345199); conditions: GBM patient neurospheres viability, ATP luminescence, 48 h; also: nearly all actives have a fitted effect of over 40% in size; also: potency is read from the fitted curve at half-maximal effect; as to activity, negative = cell killing: % is scaled to controls: 0 for no effect and ±100 for the full control effect
Summary of the method: (§1)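 Primary testing used CD133+ neurospheres from four GBM patients, seven concentrations, 48 h exposure and ATP-based viability; confirmation added three slower-growing patient lines.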

astro = control astrocytes; assay: as above; conditions: viability, ATP luminescence, 48 h; series mostly up to 45.9 µM
Summary of the method: as §1

[2] = target: Nuclear receptor subfamily 1 group I member 2 (Rattus norvegicus) (UniProt Q9R1A7); assay: qHTS assay for small molecule activators of the rat pregnane X receptor (rPXR) signaling pathway (AID 651751; call rule not given here; also: 0% is about no effect); conditions: rPXR reporter cells, luciferase (One-Glo), 24 h
[3] = qHTS assay for small molecule activators of the human pregnane X receptor (PXR) signaling pathway (AID 720659; call rule not given here; also: 0% is about no effect); conditions: DPX-2 HepG2 CYP3A4-luciferase, 24 h; series mostly up to 92.3 µM
[4] = at 45.9 µM (top of the series), tumour line B
[5] = at 45.9 µM (top of the series), tumour line D
[6] = at 46.1 µM (top of the series), tumour line C
[7] = at 46 µM (top of the series), tumour line A

Sequence of Nuclear receptor subfamily 1 group I member 2 (Rattus norvegicus) (Q9R1A7 whole entry, looked up): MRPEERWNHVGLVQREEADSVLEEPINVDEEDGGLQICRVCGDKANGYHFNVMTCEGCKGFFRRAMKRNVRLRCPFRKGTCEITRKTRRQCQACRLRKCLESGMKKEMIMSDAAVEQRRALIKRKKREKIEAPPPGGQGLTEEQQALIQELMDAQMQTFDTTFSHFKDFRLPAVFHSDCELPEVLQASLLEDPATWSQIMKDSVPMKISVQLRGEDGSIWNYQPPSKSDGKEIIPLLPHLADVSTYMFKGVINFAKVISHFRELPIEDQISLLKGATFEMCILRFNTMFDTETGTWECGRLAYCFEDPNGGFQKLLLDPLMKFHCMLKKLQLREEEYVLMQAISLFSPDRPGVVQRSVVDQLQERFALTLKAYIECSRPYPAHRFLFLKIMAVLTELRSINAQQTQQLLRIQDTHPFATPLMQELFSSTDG

| SMILES | activity, negative = cell killing [1, 4] | activity, negative = cell killing [1, 5] | activity, negative = cell killing [1, 6] | Potency ([1]; tumour line A) | Potency (astro) | activity, negative = cell killing [1, 7] | max response [2] | outcome [3] |
| --- | --- | --- | --- | --- | --- | --- | --- | --- |
| CCC(=O)OCC(=O)[C@@]1(OC(=O)CC)[C@H](C)C[C@H]2[C@@H]3CCC4=CC(=O)C=C[C@]4(C)[C@@]3(F)[C@@H](O)C[C@@]21C | -7.21% | -9.28% | -2.15% | 17.8 µM (active) | inactive | – | – | – |
| C/C(=C(\CCOC(=O)c1ccccc1)SS/C(CCOC(=O)c1ccccc1)=C(/C)N(C=O)Cc1cnc(C)nc1N)N(C=O)Cc1cnc(C)nc1N | -18% | -28% | -22.5% | 35.5 µM (active) | inactive | – | – | – |
| CCCC(=O)O[C@]1(C(=O)COC(=O)CC)[C@@H](C)C[C@H]2[C@@H]3CCC4=CC(=O)C=C[C@]4(C)[C@@]3(F)[C@@H](O)C[C@@]21C | -13% | -14.2% | 9.54% | 12.6 µM (active) | inactive | – | – | – |
| CCC(CN)CC(C)CCNCC(O)CNCC(C)CC(CC)CN (stereo not drawn) | -0.989% | -7.35% | -0.671% | – | inactive | -19.2% | – | – |
| CCCN(CC)C(CC)C(=O)Nc1c(C)cccc1C (stereo not drawn) | -5.49% | -11.8% | -9.76% | – | inactive | -28.6% | – | – |
| O=P(O)(O)OC(CO)CO | -13.5% | 14.6% | 3.76% | – | inactive | -6.76% | – | – |
| NCCCC(=O)O | -13.9% | -9.35% | -16.7% | – | inactive | 3.28% | – | – |
| CCCCC(=O)O | -3.62% and -8.26% | 6.9% and -1.28% | -7.54% and 1.54% | – | inactive | -15.7% | – | – |
| Nc1c(CC(=O)O)cccc1C(=O)c1ccccc1 | -6.42% and -16.2% | 1.99% and -19.1% | -6.15% and -12.2% | – | inactive | -11.4% | – | – |
| CC(=O)N[C@@H](C=O)[C@H](O)[C@H](O)[C@@H](O)CO | -7.64% and 0.13% | -11.8% and 0.539% | 6.46% and 10.4% | – | inactive | 1.93% | – | – |
| C[C@H]1C[C@H]2[C@@H]3CCC4=CC(=O)C=C[C@]4(C)[C@@]3(F)[C@@H](O)C[C@]2(C)[C@@]1(O)C(=O)CCl | 1.74% | -15.9% | 12.3% | 35.5 µM (active) | inactive | – | – | – |
| CCOC(=O)COc1ccc2c(C)c(CCN(CC)CC)c(=O)oc2c1 | 4.06% | 5.03% | -14.9% | 12.6 µM (active) | inactive | – | – | – |
| CCCCCCCCCCCCCCCC(=O)OCCC1CCN(CCCN2c3ccccc3Sc3ccc(S(=O)(=O)N(C)C)cc32)CC1 | -1.24% | -12.7% | 11% | – | inactive | -28.1% | – | – |
| CS(=O)(=O)OCCCNCCCOS(C)(=O)=O | 5.52% | -25.4% | 2.38% | 39.8 µM (active) | inactive | – | – | – |
| CCN1CCCC1CNC(=O)c1cc(S(=O)(=O)CC)ccc1OC (stereo not drawn) | -1.25% and -14.5% | -0.732% and -9.3% | 11.5% and 15.2% | – | inactive | -20% | – | – |
| CO/N=C(\C(=O)N[C@@H]1C(=O)N2C(C(=O)OCOC(=O)C(C)(C)C)=C(/C=C\c3scnc3C)CS[C@H]12)c1csc(N)n1 | -2.3% | -0.209% | -3.78% | – | inactive | -23.3% | – | – |
| CC1(C)C2CC[C@]3(C)[C@H](C(=O)C=C4[C@@H]5C[C@@](C)(C(=O)O)CC[C@]5(C)CC[C@]43C)[C@@]2(C)CC[C@@H]1O[C@H]1O[C@H](C(=O)O)[C@@H](O)[C@H](O)[C@H]1O[C@@H]1O[C@H](C(=O)O)[C@@H](O)[C@H](O)[C@H]1O (stereo partly drawn) | -4.03% | -9.47% | -1.2% | – | inactive | -26.6% | – | – |
| O=C1O[C@H]2[C@H](O)[C@@H]1OC(O)[C@H]2O (stereo partly drawn) | -7.22% | -9.05% | 16.3% | – | inactive | -25.4% | – | – |
| C[C@H]1C[C@@H]2[C@H]([C@@H](O)C[C@@]3(C)[C@H]2CC[C@]3(O)C(=O)COC(=O)CCC(=O)O)[C@@]2(C)C=CC(=O)C=C12 | -16.2% | -23.4% | -3.84% | – | inactive | -16.8% | – | – |

| SMILES | activity, negative = cell killing [1, 4] | activity, negative = cell killing [1, 5] | activity, negative = cell killing [1, 6] | Potency ([1]; tumour line A) | Potency (astro) | activity, negative = cell killing [1, 7] | max response [2] | outcome [3] |
| --- | --- | --- | --- | --- | --- | --- | --- | --- |
| C=Cc1ccccc1 | -11.1% | 3.17% | 3.42% | – | inactive | -1.65% | 2.91% and 3.44% | inactive |
| C=C[C@]1(C)C[C@@H](OC(=O)CO)[C@]2(C)[C@H](C)CC[C@]3(CCC(=O)[C@H]32)[C@@H](C)[C@@H]1O | -6.6% | -13.7% | -2.01% | – | inactive | -29.8% | – | – |
| CC(=O)S[C@@H]1CC2=CC(=O)CC[C@]2(C)[C@H]2CC[C@@]3(C)[C@@H](CC[C@@]34CCC(=O)O4)[C@H]12 | -27.2% | -26.7% | -22.4% | 10 µM (active) | inactive | – | – | – |
| COC[C@H](c1ccc(C(F)(F)F)cc1)N1CCN(C2(C)CCN(C(=O)c3c(C)ncnc3C)CC2)C[C@H]1C | -1.49% | -13.4% | 5.67% | 11.2 µM (active) | inactive | – | – | – |
| Cc1[nH]cnc1C[C@H]1CCc2c(C)c3ccccc3n2C1=O | 11.6% | -27.1% | 1.77% | – | inactive | -27.2% | – | – |
| CCC(=O)OCC(=O)[C@@]1(OC(=O)CC)[C@@H](C)C[C@H]2[C@@H]3CCC4=CC(=O)C=C[C@]4(C)[C@@]3(Cl)[C@@H](O)C[C@@]21C | -9.44% | – | -19% | 10 µM (active) | inactive | – | – | – |
| CC(=O)O[C@H]1C[C@@H]2CC[C@@H]3[C@H](CC[C@@]4(C)[C@H]3C[C@H](N3CC[N+](C)(C)CC3)[C@@H]4OC(C)=O)[C@@]2(C)C[C@@H]1N1CC[N+](C)(C)CC1 | -3.42% | 1.51% | 2.56% | – | inactive | – | – | – |
| Cn1nnnc1SCC1=C(C(=O)O)N2C(=O)[C@@H](NC(=O)[C@H](OC=O)c3ccccc3)[C@H]2SC1 | -10.5% | -17.5% | -8.9% | – | inactive | -11.9% | – | – |
| C[C@@H]1C[C@H]2C3C[C@H](F)C4=CC(=O)C=CC4(C)[C@@]3(F)[C@@H](O)CC2(C)[C@@]1(O)C(=O)COC(=O)C(C)(C)C (stereo partly drawn) | -6.93% | -10.7% | 2.01% | 12.6 µM (active) | inactive | – | – | – |
| CCCCCCCCCC(=O)O | -8.75% | -10.5% | -4.57% | – | inactive | -20.2% | -3.39% and -5.8% | inactive |
| C1CNCCN1 | -11% | -24.6% | -0.46% | – | inactive | -15.8% | – | – |
| CCOC(=O)[C@H](CCc1ccccc1)N[C@@H](C)C(=O)N1CC2(C[C@H]1C(=O)O)SCCS2 | -13.1% | 3.06% | 2.21% | – | inactive | -27.1% | – | – |
| O=C(O)CC(O)(CC(=O)O)C(=O)O | -4.79% | -16.4% | 8.12% | – | inactive | -28.2% | -3.16% and 0.294% and 0.384% | inactive |
| CCOc1ccc(N=C(C)Nc2ccc(OCC)cc2)cc1 | -12.2% | – | -2.07% | 11.2 µM (active) | inactive | – | – | – |
| CCCC1([C@H](O)C/C=C/[C@H]2[C@H](O)CC(=O)[C@@H]2CCCCCCC(=O)OC)CCC1 | 0.947% | -12.7% | -22% | 20 µM (active) | inactive | – | – | – |
| C[C@H](CSC(=O)c1ccccc1)C(=O)N1C[C@@H](Sc2ccccc2)C[C@H]1C(=O)O | -6.07% | 2.27% | -10.8% | – | inactive | -16.6% | – | – |
| NCCCC[C@H](NC(=O)[C@@H]1CCCN1C(=O)[C@@H]1CSSC[C@H](NC(=O)CNC(=O)CNC(=O)CN)C(=O)N[C@@H](Cc2ccc(O)cc2)C(=O)N[C@@H](Cc2ccccc2)C(=O)N[C@@H](CCC(N)=O)C(=O)N[C@@H](CC(N)=O)C(=O)N1)C(=O)NCC(N)=O (H-GGGCYFQNCPKG-NH2; disulfide 4-9) | -8.67% | 3.33% | 22.1% | – | inactive | -28% | – | – |
| O=C1C(c2[nH]c3ccc(S(=O)(=O)O)cc3c2O)=Nc2ccc(S(=O)(=O)O)cc21 | -3.91% and -0.988% and -8.05% | -5.52% and -3.79% and -6.7% | 2.85% and 2.31% and 15% | – | inactive | -11.9% | – | – |
